This passage reports binding signal results from PMC7862700, “An all-to-all approach to the identification of sequence-specific readers for epigenetic DNA modifications on cytosine”.

Common to all, as to assay: DAPPL (digital affinity profiling via proximity ligation, sequencing); 10 mM Tris-HCl pH 7.5, 50 mM NaCl, 1 mM DTT, 4% glycerol, room temperature, 30 min; GST-TFs on glutathione beads, 16-mer random dsDNA library, 0.1% formaldehyde crosslink after washing; high values mean tight binding
One test has as its target T1, FLI1 (Homo sapiens, UniProt Q01543 1-452).
T1 sequence: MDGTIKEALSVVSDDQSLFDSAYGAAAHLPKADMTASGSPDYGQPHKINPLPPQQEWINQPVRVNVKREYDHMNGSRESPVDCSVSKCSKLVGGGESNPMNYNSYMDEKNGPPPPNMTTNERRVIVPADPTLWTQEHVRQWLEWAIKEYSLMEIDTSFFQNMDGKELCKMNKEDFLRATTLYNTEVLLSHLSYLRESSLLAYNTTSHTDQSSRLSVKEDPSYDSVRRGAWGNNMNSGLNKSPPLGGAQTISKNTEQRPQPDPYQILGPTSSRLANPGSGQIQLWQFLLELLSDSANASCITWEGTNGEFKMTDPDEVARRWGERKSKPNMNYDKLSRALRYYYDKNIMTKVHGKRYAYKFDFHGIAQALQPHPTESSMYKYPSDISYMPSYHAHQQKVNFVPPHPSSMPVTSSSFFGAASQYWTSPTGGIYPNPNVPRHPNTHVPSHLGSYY
The note with it: protein: recombinant; tags: N-terminal GST; dsDNA, one strand shown. The gist of the method:
(§1)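 The binding signal reported is, for every hexamer, its read frequency for a factor over its read frequency for the tag-only sample. Reads came from pools of yeast-expressed, GST-fused human transcription factors on glutathione beads, barcoded with DNA and mixed with that sample, which were incubated with 200 nmole of a random double-stranded 16-mer DNA library in Tris/NaCl/DTT/glycerol buffer at room temperature for 30 min. After washing, the pools were crosslinked with 0.1% formaldehyde, proximity-ligated with BsaI/T4 ligase for 1 h at 37 °C, PCR-amplified and sequenced on an Illumina NextSeq500.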

A further test has as its target T2, ELK1 (Homo sapiens, UniProt P19419 1-428).
T2 sequence: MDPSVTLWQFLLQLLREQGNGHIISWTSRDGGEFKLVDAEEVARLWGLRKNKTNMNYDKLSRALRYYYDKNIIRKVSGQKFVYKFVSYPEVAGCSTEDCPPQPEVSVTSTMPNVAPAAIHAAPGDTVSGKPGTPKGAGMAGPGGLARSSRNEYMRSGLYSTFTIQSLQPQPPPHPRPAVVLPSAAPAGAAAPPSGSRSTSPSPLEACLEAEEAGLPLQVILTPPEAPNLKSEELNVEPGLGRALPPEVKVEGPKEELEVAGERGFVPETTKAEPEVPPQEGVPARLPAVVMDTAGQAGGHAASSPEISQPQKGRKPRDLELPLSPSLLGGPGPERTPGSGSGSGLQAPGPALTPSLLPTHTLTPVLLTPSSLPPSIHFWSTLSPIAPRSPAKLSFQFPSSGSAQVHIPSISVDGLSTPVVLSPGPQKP
Conditions: protein: recombinant; tags: N-terminal GST; dsDNA, one strand shown. The gist of the method:
as §1

For the next test, the target named is T3, GABPA (Homo sapiens, UniProt Q06546 1-454).
T3 sequence: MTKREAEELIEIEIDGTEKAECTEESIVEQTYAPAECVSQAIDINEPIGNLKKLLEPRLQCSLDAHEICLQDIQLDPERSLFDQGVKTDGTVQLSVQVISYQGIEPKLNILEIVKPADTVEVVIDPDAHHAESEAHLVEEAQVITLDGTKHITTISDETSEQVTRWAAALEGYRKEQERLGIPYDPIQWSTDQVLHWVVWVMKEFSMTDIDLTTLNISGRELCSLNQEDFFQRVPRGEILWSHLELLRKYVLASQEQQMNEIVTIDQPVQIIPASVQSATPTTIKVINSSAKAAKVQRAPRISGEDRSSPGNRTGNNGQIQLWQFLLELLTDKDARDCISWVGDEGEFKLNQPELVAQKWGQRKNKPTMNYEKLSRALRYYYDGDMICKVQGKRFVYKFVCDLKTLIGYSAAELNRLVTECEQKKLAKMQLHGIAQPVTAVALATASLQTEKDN
Conditions: protein: recombinant; tags: N-terminal GST; dsDNA, one strand shown. The gist of the method: as §1

The next test has as its target T4, ERG (Homo sapiens, UniProt P11308 1-479).
T4 sequence: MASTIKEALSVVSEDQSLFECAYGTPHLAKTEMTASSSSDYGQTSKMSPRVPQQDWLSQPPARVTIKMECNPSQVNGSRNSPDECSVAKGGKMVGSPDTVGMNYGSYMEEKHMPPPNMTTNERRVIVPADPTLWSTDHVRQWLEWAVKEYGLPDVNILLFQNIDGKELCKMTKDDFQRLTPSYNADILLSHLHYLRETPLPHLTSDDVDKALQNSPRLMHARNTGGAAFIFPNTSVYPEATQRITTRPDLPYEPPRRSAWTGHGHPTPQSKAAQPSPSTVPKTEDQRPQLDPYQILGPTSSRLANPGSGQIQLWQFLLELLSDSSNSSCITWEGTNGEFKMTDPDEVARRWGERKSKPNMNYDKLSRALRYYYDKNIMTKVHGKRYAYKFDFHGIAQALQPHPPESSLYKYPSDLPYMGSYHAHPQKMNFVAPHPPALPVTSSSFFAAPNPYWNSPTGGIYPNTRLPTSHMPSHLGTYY
The note with it: protein: recombinant; tags: N-terminal GST; dsDNA, one strand shown. The gist of the method:
as §1

The next test addresses ELF1 (Homo sapiens, UniProt P32519 1-619). Conditions: protein: recombinant; tags: N-terminal GST; dsDNA, one strand shown. The gist of the method: as §1
The next test addresses T5, EHF (Homo sapiens, UniProt Q9NZC4 1-300).
T5 sequence: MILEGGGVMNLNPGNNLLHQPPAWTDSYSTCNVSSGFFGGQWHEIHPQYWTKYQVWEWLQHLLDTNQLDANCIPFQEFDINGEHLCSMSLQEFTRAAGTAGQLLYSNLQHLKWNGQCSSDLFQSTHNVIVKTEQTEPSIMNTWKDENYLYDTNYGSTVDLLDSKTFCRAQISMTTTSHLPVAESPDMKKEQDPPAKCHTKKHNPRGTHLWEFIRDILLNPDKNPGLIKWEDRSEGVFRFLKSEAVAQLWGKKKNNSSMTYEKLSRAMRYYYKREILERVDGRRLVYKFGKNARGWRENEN
Conditions: protein: recombinant; tags: N-terminal GST; dsDNA, one strand shown. The gist of the method: as §1

Another test has as its target SPIB (Homo sapiens, UniProt Q01892 1-262). The note with it: protein: recombinant; tags: N-terminal GST; dsDNA, one strand shown. The gist of the method: as §1
The target of another test is T6, ELK3 (Homo sapiens, UniProt P41970 1-407).
T6 sequence: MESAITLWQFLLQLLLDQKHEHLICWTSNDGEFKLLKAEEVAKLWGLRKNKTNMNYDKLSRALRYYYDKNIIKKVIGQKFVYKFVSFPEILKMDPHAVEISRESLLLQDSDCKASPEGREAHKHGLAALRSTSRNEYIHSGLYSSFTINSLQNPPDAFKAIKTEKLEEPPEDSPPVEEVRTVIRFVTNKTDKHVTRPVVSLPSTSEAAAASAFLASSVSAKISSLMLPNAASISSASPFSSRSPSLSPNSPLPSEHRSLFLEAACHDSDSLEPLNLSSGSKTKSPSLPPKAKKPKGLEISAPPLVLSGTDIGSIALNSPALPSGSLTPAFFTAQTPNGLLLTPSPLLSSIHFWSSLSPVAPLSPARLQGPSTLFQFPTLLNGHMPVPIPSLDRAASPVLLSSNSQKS
The note with it: protein: recombinant; tags: N-terminal GST; dsDNA, one strand shown. The gist of the method: as §1

For a further test, the target named is T7, FEV (Homo sapiens, UniProt Q99581 1-238).
T7 sequence: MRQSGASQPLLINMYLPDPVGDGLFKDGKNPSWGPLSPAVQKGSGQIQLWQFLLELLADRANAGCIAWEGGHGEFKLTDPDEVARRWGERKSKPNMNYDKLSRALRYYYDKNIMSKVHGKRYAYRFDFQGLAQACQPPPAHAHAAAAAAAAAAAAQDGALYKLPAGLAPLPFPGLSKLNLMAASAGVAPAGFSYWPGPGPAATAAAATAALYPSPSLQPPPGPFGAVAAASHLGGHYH
The note with it: protein: recombinant; tags: N-terminal GST; dsDNA, one strand shown. The gist of the method: as §1

The target of a further test is ETV5 (Homo sapiens, UniProt P41161 1-510). The note with it: protein: recombinant; tags: N-terminal GST; dsDNA, one strand shown. The gist of the method: as §1
A further test has as its target HSF1 (Homo sapiens, UniProt Q00613 1-529). Conditions: protein: recombinant; tags: N-terminal GST; chain copies: 3; dsDNA, one strand shown. The gist of the method: as §1
In the next test the target is T8, SPIC (Homo sapiens, UniProt Q8N5J4 1-248).
T8 sequence: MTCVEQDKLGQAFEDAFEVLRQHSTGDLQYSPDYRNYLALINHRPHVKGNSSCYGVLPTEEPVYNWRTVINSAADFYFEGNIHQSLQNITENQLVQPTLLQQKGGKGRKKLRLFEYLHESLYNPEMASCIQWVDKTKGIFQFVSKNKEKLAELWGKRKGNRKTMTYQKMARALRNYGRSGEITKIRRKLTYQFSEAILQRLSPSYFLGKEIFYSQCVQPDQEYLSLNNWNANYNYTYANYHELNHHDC
The note with it: protein: recombinant; tags: N-terminal GST; dsDNA, one strand shown. The gist of the method: as §1

Another test addresses ELF4 (Homo sapiens, UniProt Q99607 1-663). Conditions: protein: recombinant; tags: N-terminal GST; dsDNA, one strand shown. The gist of the method: as §1
In the next test the target is T9, ELK4 (Homo sapiens, UniProt P28324-2 1-405).
T9 sequence: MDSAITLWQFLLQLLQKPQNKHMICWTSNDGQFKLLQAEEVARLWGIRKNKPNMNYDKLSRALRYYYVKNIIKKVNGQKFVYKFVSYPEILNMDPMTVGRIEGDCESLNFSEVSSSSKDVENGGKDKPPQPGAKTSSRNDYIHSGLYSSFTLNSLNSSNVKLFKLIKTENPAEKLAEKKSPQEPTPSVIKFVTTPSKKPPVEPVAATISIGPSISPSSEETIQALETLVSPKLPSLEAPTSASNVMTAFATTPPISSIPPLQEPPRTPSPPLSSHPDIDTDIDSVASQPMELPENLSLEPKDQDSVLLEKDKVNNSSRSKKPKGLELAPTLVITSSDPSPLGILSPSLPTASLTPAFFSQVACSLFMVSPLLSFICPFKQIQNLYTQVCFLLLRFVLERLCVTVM
The note with it: protein: recombinant; tags: N-terminal GST; dsDNA, one strand shown. The gist of the method: as §1

The next test concerns the target T10, ETV2 (Homo sapiens, UniProt O00321 1-342).
T10 sequence: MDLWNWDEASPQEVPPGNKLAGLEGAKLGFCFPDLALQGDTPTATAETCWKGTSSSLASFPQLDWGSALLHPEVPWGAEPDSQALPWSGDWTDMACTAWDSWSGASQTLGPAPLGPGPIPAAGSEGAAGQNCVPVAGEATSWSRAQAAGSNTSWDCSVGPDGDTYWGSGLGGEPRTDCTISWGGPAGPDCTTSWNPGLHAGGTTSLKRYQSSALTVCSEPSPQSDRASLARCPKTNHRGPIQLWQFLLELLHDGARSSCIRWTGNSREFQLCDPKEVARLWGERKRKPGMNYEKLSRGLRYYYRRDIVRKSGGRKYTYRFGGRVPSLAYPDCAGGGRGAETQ
The note with it: protein: recombinant; tags: N-terminal GST; dsDNA, one strand shown. The gist of the method:
as §1

Another test addresses T11, ELF3 (Homo sapiens, UniProt P78545 1-371).
T11 sequence: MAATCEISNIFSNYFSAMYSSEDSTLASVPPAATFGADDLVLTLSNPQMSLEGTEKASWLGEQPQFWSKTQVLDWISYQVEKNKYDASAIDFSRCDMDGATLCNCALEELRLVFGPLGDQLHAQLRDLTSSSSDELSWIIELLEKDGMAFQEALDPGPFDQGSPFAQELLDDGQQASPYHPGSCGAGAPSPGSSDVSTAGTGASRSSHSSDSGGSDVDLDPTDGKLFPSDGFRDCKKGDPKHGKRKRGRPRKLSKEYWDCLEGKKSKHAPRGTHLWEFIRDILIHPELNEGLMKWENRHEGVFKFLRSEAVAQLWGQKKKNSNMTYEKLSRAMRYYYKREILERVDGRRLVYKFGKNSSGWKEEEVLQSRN
Conditions: protein: recombinant; tags: N-terminal GST; dsDNA, one strand shown. The gist of the method: as §1

For a further test, the target named is ETV1 (Homo sapiens, UniProt P50549 1-477). The note with it: protein: recombinant; tags: N-terminal GST; dsDNA, one strand shown. The gist of the method:
as §1

HSF1, sequence (Q00613 whole entry): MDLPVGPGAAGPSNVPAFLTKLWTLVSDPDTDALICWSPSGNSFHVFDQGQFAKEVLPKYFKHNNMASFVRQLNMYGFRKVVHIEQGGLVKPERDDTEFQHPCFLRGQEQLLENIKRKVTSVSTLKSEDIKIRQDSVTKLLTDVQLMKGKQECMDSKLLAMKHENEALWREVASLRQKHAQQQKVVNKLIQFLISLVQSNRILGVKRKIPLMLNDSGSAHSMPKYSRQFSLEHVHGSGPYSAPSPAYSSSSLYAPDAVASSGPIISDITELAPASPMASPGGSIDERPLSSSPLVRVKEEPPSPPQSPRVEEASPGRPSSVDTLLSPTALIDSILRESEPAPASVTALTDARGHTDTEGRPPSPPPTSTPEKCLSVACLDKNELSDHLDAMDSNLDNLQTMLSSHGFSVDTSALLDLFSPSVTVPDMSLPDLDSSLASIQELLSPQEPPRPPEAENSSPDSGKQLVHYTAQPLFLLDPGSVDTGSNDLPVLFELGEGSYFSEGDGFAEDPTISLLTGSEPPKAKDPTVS
ELF4, sequence (Q99607 whole entry): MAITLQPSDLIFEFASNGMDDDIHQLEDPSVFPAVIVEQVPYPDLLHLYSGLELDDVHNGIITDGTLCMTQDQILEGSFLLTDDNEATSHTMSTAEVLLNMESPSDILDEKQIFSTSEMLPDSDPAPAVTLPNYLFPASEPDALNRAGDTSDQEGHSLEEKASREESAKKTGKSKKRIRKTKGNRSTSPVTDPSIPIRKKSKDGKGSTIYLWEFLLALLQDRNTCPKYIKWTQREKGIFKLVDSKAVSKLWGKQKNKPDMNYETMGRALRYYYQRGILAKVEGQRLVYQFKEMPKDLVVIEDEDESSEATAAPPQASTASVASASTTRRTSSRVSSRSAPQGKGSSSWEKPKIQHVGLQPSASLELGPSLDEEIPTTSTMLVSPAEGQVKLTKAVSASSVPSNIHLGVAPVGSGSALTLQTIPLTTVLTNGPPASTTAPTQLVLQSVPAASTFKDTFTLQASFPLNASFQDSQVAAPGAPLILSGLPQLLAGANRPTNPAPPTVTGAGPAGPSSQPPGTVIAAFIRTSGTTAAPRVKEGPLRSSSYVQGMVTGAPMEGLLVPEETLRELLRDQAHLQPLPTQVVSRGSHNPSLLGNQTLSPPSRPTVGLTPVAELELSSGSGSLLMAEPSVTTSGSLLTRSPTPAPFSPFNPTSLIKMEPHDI
ETV1, sequence (P50549 whole entry): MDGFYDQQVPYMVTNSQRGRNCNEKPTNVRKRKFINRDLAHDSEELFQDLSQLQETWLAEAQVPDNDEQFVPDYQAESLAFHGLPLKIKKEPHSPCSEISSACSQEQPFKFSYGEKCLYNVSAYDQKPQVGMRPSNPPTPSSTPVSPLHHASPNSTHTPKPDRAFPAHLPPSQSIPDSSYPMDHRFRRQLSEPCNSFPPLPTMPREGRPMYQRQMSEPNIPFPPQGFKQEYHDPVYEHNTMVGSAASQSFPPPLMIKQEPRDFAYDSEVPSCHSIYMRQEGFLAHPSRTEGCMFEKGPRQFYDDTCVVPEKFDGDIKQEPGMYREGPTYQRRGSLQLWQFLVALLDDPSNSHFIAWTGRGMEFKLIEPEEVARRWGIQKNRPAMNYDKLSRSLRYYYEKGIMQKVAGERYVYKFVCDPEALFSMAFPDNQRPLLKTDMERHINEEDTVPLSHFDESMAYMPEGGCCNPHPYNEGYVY
ELF1, sequence (P32519 whole entry): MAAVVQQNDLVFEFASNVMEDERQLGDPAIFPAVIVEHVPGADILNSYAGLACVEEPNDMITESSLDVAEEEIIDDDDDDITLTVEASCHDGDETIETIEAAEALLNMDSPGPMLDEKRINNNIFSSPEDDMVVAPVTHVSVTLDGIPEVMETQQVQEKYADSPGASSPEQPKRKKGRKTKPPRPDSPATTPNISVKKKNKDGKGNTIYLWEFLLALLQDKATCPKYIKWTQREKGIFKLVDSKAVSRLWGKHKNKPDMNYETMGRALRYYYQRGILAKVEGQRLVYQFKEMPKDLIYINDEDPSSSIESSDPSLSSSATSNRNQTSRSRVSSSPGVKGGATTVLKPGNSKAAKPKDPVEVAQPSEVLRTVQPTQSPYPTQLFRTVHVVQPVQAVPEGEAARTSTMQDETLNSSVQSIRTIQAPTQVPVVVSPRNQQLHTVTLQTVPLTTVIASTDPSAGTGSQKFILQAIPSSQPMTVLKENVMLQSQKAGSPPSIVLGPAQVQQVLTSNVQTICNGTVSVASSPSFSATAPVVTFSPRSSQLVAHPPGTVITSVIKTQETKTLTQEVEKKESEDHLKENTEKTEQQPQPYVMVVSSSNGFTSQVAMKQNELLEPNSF
SPIB, sequence (Q01892 whole entry): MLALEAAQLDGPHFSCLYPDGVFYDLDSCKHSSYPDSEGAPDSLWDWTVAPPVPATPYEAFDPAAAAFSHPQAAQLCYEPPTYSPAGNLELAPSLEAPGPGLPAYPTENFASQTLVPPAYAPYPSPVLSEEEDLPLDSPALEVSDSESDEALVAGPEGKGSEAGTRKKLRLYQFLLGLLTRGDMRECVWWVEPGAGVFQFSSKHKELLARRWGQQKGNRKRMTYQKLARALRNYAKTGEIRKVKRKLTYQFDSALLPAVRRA
ETV5, sequence (P41161 whole entry): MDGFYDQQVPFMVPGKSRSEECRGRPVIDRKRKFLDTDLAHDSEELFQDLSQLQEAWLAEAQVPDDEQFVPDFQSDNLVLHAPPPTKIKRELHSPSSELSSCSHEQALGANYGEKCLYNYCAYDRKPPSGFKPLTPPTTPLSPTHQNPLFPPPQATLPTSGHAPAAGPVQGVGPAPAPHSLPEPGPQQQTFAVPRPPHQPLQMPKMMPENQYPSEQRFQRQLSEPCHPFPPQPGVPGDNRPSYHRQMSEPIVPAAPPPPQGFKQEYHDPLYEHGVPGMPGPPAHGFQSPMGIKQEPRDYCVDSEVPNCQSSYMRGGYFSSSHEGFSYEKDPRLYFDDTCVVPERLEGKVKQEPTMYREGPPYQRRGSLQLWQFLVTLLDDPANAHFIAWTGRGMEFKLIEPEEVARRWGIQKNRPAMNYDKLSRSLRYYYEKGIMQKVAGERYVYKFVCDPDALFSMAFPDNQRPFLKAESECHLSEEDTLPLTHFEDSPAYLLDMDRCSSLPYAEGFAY

GATGGT: the binding signal with FLI1 is 1.25 fold enrichment (6-mer frequency, TF over GST control); in the test with ELK1 it was 1.16 fold enrichment (6-mer frequency, TF over GST control); with GABPA, 1.16 fold enrichment (6-mer frequency, TF over GST control); with ERG it was 1.23 fold enrichment (6-mer frequency, TF over GST control); with ELF1 it was 1.14 fold enrichment (6-mer frequency, TF over GST control); with EHF, 1.06 fold enrichment (6-mer frequency, TF over GST control). Besides, the binding signal was 1.19 fold enrichment (6-mer frequency, TF over GST control) with SPIB; 1.17 fold enrichment (6-mer frequency, TF over GST control) with ELK3; 1.07 fold enrichment (6-mer frequency, TF over GST control) with FEV; 1.16 fold enrichment (6-mer frequency, TF over GST control) with ETV5; 1.02 fold enrichment (6-mer frequency, TF over GST control) in the test with HSF1; 1.19 fold enrichment (6-mer frequency, TF over GST control) with SPIC. In addition, the binding signal with ELF4 is 1.11 fold enrichment (6-mer frequency, TF over GST control); with ELK4 it was 1.18 fold enrichment (6-mer frequency, TF over GST control); in the test with ETV2, 1.37 fold enrichment (6-mer frequency, TF over GST control); with ELF3, 1.19 fold enrichment (6-mer frequency, TF over GST control); with ETV1, 1.22 fold enrichment (6-mer frequency, TF over GST control).
